Measurements taken from article PMC5540273 (PLoS ONE, 2017).

Key:
Settings in all cases: concentration: 1 μM, replicates: in singlicate; n = 1
ALK = test system: ALK
AMPK-alpha1 = test system: T1, AMPK-alpha1
T1 construct: gene PRKAA1

AMPK-alpha2 = test system: T2, AMPK-alpha2
T2 construct: gene PRKAA2

ANKK1 = test system: ANKK1
ARK5 = test system: T3, ARK5
T3 construct: gene NUAK1

ASK1 = test system: T4, ASK1
T4 construct: gene MAP3K5

ASK2 = test system: T5, ASK2
T5 construct: gene MAP3K6

AURKA = test system: AURKA
AURKB = test system: AURKB
AURKC = test system: AURKC
AXL = test system: AXL
BIKE = test system: T6, BIKE
T6 construct: gene BMP2K

BLK = test system: BLK
BMPR1A = test system: BMPR1A
BMPR1B = test system: BMPR1B
BMPR2 = test system: BMPR2
BMX = test system: BMX
BRAF = test system: BRAF
BRK = test system: T7, BRK
T7 construct: gene PTK6

BRSK1 = test system: BRSK1
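Also: KINOMEscan kinase panel screen.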

SMILES	%Inh (ALK) [%]	%Inh (AMPK-alpha1) [%]	%Inh (AMPK-alpha2) [%]	%Inh (ANKK1) [%]	%Inh (ARK5) [%]	%Inh (ASK1) [%]	%Inh (ASK2) [%]	%Inh (AURKA) [%]	%Inh (AURKB) [%]	%Inh (AURKC) [%]	%Inh (AXL) [%]	%Inh (BIKE) [%]	%Inh (BLK) [%]	%Inh (BMPR1A) [%]	%Inh (BMPR1B) [%]	%Inh (BMPR2) [%]	%Inh (BMX) [%]	%Inh (BRAF) [%]	%Inh (BRK) [%]	%Inh (BRSK1) [%]
COc1cc2ncn(-c3cc(OCc4ccncc4)c(C(N)=O)s3)c2cc1OC [GSK336313]	20	0	0	0	16	6	0	17	0	4	0	14	0	0	0	0	2	0	0	0
Nc1ncnc2c1ncn2-c1ccc(Cl)cc1 [AH2635]	0	0	0	0	0	0	0	0	0	17	0	28	24	0	0	2	20	0	0	0
COc1cccc(-n2cnc3c(N)ncnc32)c1 [SKF-97416]	56	2	15	14	0	4	35	0	31	5	0	0	0	17	24	57	0	18	0	16
CN1C(=O)C(Nc2ccccc2)=C(c2ccccc2)C1=O [SB-300079]	7	0	1	15	0	0	0	0	21	0	0	0	23	12	0	14	0	9	0	0
CCS(=O)c1ccc(-c2coc3ccc(-c4nnc(C)o4)cc23)cc1 (centres unmarked)	5	26	1	30	0	0	0	16	1	0	0	0	3	0	6	15	18	0	0	0
COc1cc2nccc(Nc3cccc(Oc4ccccc4)c3)c2cc1OC.Cl [GW284543]	1	12	0	0	0	0	0	5	0	0	0	1	69	0	0	0	0	0	60	0
Cc1cc(Nc2nc(-c3cccc(C)n3)nc3ccccc23)ccn1 [GW872411]	0	0	0	0	9	0	0	3	14	0	0	0	0	3	0	0	0	0	0	0
CCC(=O)c1c(-c2ccccc2)c2cc(Cl)ccc2c(=O)n1Cc1ccc(C(=O)O)cc1	0	0	0	0	6	0	0	0	19	0	0	0	0	0	0	4	0	48	0	0
COc1cc(Nc2nccc(N3CCC(NC(=O)C(C)c4ccc(Cl)cc4)C3)n2)cc(OC)c1OC (centres unmarked) [GSK1379757]	22	17	0	17	34	0	0	52	60	72	13	40	28	0	0	4	1	0	11	0
Cc1ccc(-c2ccc3c(ccc4sc5c(c43)NC[C@@H](C)N=C5N(C)C)n2)cn1	4	0	0	0	0	0	0	0	0	0	0	0	0	0	0	0	0	0	0	0
Cc1nnc(-c2ccc(C)c(-c3ccc(C(=O)O)cc3)c2)o1 [GW608005]	1	0	0	0	11	0	0	0	0	6	0	0	31	0	0	0	0	0	0	2
CCn1c(-c2ccoc2)nc2cnccc21 [SB-733887]	31	10	9	0	0	23	5	16	45	10	5	6	0	0	10	20	0	1	0	0
COc1cc2ncn(-c3cc(OCc4ccncc4Br)c(C(N)=O)s3)c2cc1OC [GW854278]	0	7	0	5	0	6	6	0	20	20	30	39	11	8	6	13	10	2	6	25
CCCC(=O)Nc1n[nH]c2ncc(-c3cccc4ccccc34)cc12 [SB-642057]	29	37	19	7	6	9	9	6	24	16	18	28	0	12	5	0	0	0	0	0
COc1cccc(C2=C(Nc3cccc(C(=O)O)c3)C(=O)NC2=O)c1 [SB-390770]	0	45	16	70	0	5	4	21	31	14	0	15	1	12	0	10	14	0	7	0
Cc1ccccc1COc1cc(-n2cnc3cc(Cl)ccc32)sc1C(N)=O [GW813349]	23	0	3	26	0	18	0	26	2	31	2	20	18	0	12	26	1	6	0	0
COC(=O)c1c(-c2ccccc2)c2cc(Br)ccc2c(=O)n1Cc1ccc(NC(=O)CCC(=O)O)cc1	52	21	22	0	0	2	0	0	9	0	0	0	4	0	6	7	2	42	0	0
Nc1nccc2scc(-c3ccc4c(c3)CCN4C(=O)Cc3ccccc3)c12 [GSK2576924]	0	0	21	21	9	6	0	9	16	25	36	8	1	0	0	2	19	0	43	0
Nc1ncnc2c1ncn2-c1cccc(F)c1 [SKF-97560]	43	0	0	17	2	18	35	0	6	0	13	0	0	0	29	26	24	24	0	0
COc1ccc(CNC(=O)NC2CCN(c3ccnc(Nc4ccc(F)cc4)n3)C2)cc1 (centres unmarked) [GSK1379706]	0	0	0	8	16	11	0	35	20	19	10	0	3	6	0	22	26	3	21	0
COc1cc2nccc(Nc3ccc(OCc4ccc(NC(C)=O)cc4)cc3)c2cc1OC.Cl [GW440135]	5	15	10	0	28	3	0	0	0	0	13	0	26	24	0	8	26	6	36	0
Nc1nc(-c2ccccc2F)c(-c2ccnc3ccccc23)s1 [GW560459]	31	0	1	16	0	3	0	0	5	17	0	17	39	0	13	2	0	7	0	0
